# Results reported in paper PMC5700166.
# Columns and labels:
# Assay in all cases: protein-binding microarray (PBM); PBM: ~300 nM protein, 6 mM HEPES pH 7.8, 80 mM KCl, 0.5 mM EDTA, 0.5 mM EGTA, 6% glycerol, 35 ng/ul poly-dIdC, 1% milk, 1 h, room temperature; Ap Aiptasia and Nv Nematostella (sea anemones) / Co Capsaspora / Aq Amphimedon (sponge) / Dm Drosophila / Hu human; RHD is the Rel homology domain; high values mean tight binding
# Conditions in all cases: dsDNA, one strand shown
# GST-Ap-NF-kB RHD = biological target: T1, GST-Ap-NF-kB RHD (Exaiptasia pallida (Aiptasia), UniProt A0A913YAJ5 2-422)
# T1 sequence: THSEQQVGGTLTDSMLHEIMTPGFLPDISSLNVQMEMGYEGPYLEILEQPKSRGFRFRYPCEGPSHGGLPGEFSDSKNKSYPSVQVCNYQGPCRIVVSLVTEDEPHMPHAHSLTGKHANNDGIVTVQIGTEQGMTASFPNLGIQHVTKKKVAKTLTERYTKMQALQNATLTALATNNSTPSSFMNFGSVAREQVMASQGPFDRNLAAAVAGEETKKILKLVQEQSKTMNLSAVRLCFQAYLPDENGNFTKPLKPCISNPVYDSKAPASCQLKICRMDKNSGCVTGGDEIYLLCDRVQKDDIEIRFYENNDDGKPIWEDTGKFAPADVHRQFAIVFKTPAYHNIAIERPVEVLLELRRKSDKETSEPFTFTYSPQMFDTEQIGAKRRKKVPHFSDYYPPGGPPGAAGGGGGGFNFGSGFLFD
# [1] = biological target: T2, GST-Nv-NF-kB (Cys allele) (Nematostella vectensis, UniProt E5G601 2-411)
# T2 sequence: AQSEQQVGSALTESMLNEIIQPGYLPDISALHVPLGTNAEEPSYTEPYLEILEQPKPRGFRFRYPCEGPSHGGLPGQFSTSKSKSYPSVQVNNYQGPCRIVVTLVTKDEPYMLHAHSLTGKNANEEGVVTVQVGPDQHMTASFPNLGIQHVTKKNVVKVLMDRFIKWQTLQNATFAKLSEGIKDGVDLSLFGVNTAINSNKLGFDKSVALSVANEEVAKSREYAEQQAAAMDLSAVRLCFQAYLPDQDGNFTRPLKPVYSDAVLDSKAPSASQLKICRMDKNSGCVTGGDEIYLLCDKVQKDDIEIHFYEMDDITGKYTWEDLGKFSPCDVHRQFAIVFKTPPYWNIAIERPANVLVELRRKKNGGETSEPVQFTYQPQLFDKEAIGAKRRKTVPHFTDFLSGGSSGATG
# GST-Co-NF-kB = biological target: T3, GST-Co-NF-kB (Capsaspora owczarzaki, UniProt F1ARL5 200-546)
# T3 sequence: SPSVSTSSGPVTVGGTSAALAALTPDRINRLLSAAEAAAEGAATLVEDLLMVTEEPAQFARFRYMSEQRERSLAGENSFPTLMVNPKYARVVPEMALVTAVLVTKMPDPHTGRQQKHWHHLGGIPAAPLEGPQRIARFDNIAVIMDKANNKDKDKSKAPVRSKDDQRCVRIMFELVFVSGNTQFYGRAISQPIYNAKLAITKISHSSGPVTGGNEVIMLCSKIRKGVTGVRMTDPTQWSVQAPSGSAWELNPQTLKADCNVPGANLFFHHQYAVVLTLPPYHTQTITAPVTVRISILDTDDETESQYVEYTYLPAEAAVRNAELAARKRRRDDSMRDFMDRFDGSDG
# GST-Dm-Relish = biological target: T4, GST-Dm-Relish (Drosophila melanogaster, UniProt Q94527 99-473)
# T4 sequence: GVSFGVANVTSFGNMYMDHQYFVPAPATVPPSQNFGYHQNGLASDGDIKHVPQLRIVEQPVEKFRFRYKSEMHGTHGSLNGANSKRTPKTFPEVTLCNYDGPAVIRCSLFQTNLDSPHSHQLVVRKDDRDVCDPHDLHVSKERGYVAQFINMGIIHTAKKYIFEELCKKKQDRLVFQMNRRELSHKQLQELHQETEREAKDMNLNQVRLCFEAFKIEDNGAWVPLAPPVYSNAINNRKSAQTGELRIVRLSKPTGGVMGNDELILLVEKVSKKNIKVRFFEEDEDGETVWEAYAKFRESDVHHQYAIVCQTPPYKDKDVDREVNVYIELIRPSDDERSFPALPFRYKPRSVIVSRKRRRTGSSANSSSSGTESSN
# GST-Aq-NF-kB = biological target: T5, GST-Aq-NF-kB (Amphimedon queenslandica, UniProt A9Y5G7 2-389)
# T5 sequence: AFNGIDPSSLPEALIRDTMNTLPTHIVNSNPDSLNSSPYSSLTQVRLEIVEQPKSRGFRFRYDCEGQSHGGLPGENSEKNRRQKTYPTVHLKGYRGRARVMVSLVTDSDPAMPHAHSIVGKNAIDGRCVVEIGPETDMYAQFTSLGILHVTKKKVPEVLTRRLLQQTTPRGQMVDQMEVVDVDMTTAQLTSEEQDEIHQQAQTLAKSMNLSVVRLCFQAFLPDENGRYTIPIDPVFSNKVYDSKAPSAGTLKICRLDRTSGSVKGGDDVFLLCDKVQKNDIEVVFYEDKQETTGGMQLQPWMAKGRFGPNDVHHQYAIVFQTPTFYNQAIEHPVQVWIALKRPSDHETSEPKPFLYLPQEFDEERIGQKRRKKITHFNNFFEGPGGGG
Sequence,binding signal (GST-Ap-NF-kB RHD),binding signal [1],binding signal (GST-Co-NF-kB),binding signal (GST-Dm-Relish),binding signal (GST-Aq-NF-kB)
CCGATTAACATCAAGGAATACCCTGATGTTAATCGGGTCTTGATTCGCTTGACGCTGCTG,4.85 z-score,5.51 z-score,1.33 z-score,7.24 z-score,5.58 z-score
CCGATTAACATCAGGGGTTACCCTGATGTTAATCGGGTCTTGATTCGCTTGACGCTGCTG,6.28 z-score,5.58 z-score,4.23 z-score,8.84 z-score,7.71 z-score
CCGATTAACATCACCAATTTCCCTGATGTTAATCGGGTCTTGATTCGCTTGACGCTGCTG,3.3 z-score,4.17 z-score,3.83 z-score,1.84 z-score,3.17 z-score
CCGATTAACATCAATGGGAAAATTGATGTTAATCGGGTCTTGATTCGCTTGACGCTGCTG,1.56 z-score,4.28 z-score,3.46 z-score,1.25 z-score,3.05 z-score
CCGATTAACATCAGGGGGGACAATGATGTTAATCGGGTCTTGATTCGCTTGACGCTGCTG,4.56 z-score,4.19 z-score,6.09 z-score,2.95 z-score,4.16 z-score
CCGATTAACATCACGGAATACCCTGATGTTAATCGGGTCTTGATTCGCTTGACGCTGCTG,3.79 z-score,4.14 z-score,1.67 z-score,4.64 z-score,4.52 z-score
CCGATTAACATCACGTAAATCCCTGATGTTAATCGGGTCTTGATTCGCTTGACGCTGCTG,2.65 z-score,2.8 z-score,1.01 z-score,7.13 z-score,3.3 z-score
CCGATTAACATCACGGGAATGCCTGATGTTAATCGGGTCTTGATTCGCTTGACGCTGCTG,1.93 z-score,2.46 z-score,1.56 z-score,3.11 z-score,3.8 z-score
CCGATTAACATCAGGATCTCCCCTGATGTTAATCGGGTCTTGATTCGCTTGACGCTGCTG,7.91 z-score,5.49 z-score,4.26 z-score,5.64 z-score,6.38 z-score
CCGATTAACATCAAGGGAGTACCTGATGTTAATCGGGTCTTGATTCGCTTGACGCTGCTG,4.45 z-score,2.9 z-score,1.52 z-score,3.08 z-score,2.71 z-score
CCGATTAACATCAAAGAAATCCCTGATGTTAATCGGGTCTTGATTCGCTTGACGCTGCTG,4.82 z-score,4.34 z-score,1.36 z-score,6.17 z-score,4.61 z-score
CCGATTAACATCAAGTATTTCCCTGATGTTAATCGGGTCTTGATTCGCTTGACGCTGCTG,3.79 z-score,5.18 z-score,4.22 z-score,5.66 z-score,5.42 z-score
CCGATTAACATCAACCCCCGGCTTGATGTTAATCGGGTCTTGATTCGCTTGACGCTGCTG,4.17 z-score,2.37 z-score,2.79 z-score,4.35 z-score,2.51 z-score
CCGATTAACATCAAGGGGGGGGCTGATGTTAATCGGGTCTTGATTCGCTTGACGCTGCTG,5.13 z-score,3.96 z-score,4.65 z-score,5.21 z-score,4.89 z-score
